The supplement of paper PMC13380429
A number with no mark means an inactive call.

Test system: Vero E6 infected with SARS-CoV-2
Test: inhibition of SARS-CoV-2 cytopathic effect; higher = more antiviral protection, active = above 15
Settings: 48 h

Row | SMILES | inhibition of SARS-CoV-2 cytopathic effect (1 nM) [%] | inhibition of SARS-CoV-2 cytopathic effect (8.33 nM) [%] | inhibition of SARS-CoV-2 cytopathic effect (100 nM) | inhibition of SARS-CoV-2 cytopathic effect (833.33 nM) [%] | inhibition of SARS-CoV-2 cytopathic effect (10000 nM) [%]
1 | O=C(O)c1ccc(N2N=C(Cc3ccccc3)/C(=C\c3ccc(-c4ccccc4F)o3)C2=O)cc1 | -0.59 | 0.52 | -1.43% | 1.97 | -1.44
2 | Cc1cc(C)nc(NS(=O)(=O)c2ccc(NC(=S)NC(=O)COc3ccc(Br)cc3Cl)cc2)n1 | -1.5 | -0.46 | -0.98% | -2.23 | 0.9
3 | CCc1ccc2c(-c3cccc(Cl)c3)nc(=O)n(CC)c2n1 | -1.8 | 0.23 | 1.37% | -1.65 | 0.57
4 | CC(=O)OCC1=C(C(=O)O)N2C(=O)[C@@H](NC(=O)Cc3cccs3)[C@H]2SC1 [cephalothin] | 0.91 | 2.69 | 1.37% | -0.06 | 1.33
5 | COc1ccc(-n2nc(CCC(=O)N(C)O)cc2-c2ccc(Cl)cc2)cc1 [tepoxalin] | 0.7 | -1.58 | 0.1% | 1.81 | -0.4
6 | COc1ccc(C[C@H]2NC[C@H](O)[C@H]2OC(C)=O)cc1 [anisomycin] | 3.91 | 6 | 44.2% (active) | 7.95 | -30.6
7 | CO[C@@]1(NC(=O)Cc2cccs2)C(=O)N2C(C(=O)O)=C(COC(N)=O)CS[C@@H]21 [cefoxitin] | -0.07 | -1.13 | -0.89% | 0.12 | 1.09
8 | CC(=O)NC[C@H]1CN(c2ccc(-c3ccc(CNCc4cnn[nH]4)cc3)c(F)c2)C(=O)O1 [radezolid] | -1.38 | 0.58 | 2.16% | -0.64 | 2.43
9 | CN1[C@@H]2C[C@@H](OC(=O)[C@H](CO)c3ccccc3)C[C@H]1[C@@H]1O[C@@H]12 | 1.79 | 1.73 | 1.2% | 1.41 | 0.06
10 | CC[C@@H]1Cn2c(c3nc(-c4ccccc4)nc-3n(C)c2=O)N1 | -0.6 | -0.25 | -1.09% | 0.66 | 1.21
11 | COC(=O)Nc1ccc(-c2nc(N3CCOCC3)c3cnn(C4CCN(C(=O)OC)CC4)c3n2)cc1 | 1.39 | 1.76 | 4.01% | 0.99 | 2.63
12 | N#CN1CCCC1 [pyrrolidine-1-carbonitrile] | 3.76 | 2.93 | -2% | 1.38 | 2.45
13 | CN1CCN(CCCCN2C(=O)CN(/N=C/c3ccc(-c4ccc(Cl)cc4)o3)C2=O)CC1 [azimilide] | 0.53 | 0.51 | 2.48% | 0.41 | -1.08
14 | N#Cc1cnc2cnc(NCc3cccnc3)cc2c1Nc1ccc(F)c(Cl)c1 | 0.87 | 1.05 | 2.35% | -1.3 | -8.45
15 | CCC(=O)c1ccc(OCC(O)CN2CCN(c3ccccc3)CC2)cc1 (stereo not given) [centpropazine] | -4.09 | -0.61 | -2.65% | -0.96 | -0.58
16 | CC(C)c1cc(C(=O)N2Cc3ccc(CN4CCN(C)CC4)cc3C2)c(O)cc1O | -1.87 | -3.96 | -5.27% | -1.1 | 0.31
17 | CN(C)CCOc1ccc(-c2nc(-c3ccncc3)c(-c3ccc4c(c3)CC/C4=N\O)[nH]2)cc1 | -0.13 | -0.36 | 2.34% | -0.51 | 6.82
18 | COc1ccc(NS(=O)(=O)c2ccc(I)cc2)cc1N1CCN(C)CC1 | 0.59 | -5.4 | 0.99% | 0.95 | -1.3
19 | Clc1ccc2c(c1)CCc1cccnc1C2=C1CCNCC1 [desloratadine] | 5.47 | 2 | 3.51% | -0.44 | -5.42
